# Measured values taken from publication PMC11062922 (Nature Chemical Biology, 2023).
# Where two headings read alike, the source gives them in different places.
# Legend:
# Set-up in all cases: species or system human, MV4-11 + K-562 + COLO205 + SK-N-BE2 + OVCAR-8
# [1] = tested on: DDR1; details: read-out: apparent Kd, n = 1
# [2] = tested on: MAPK11; details: read-out: apparent Kd, n = 1
# [3] = tested on: MAPK14; details: read-out: apparent Kd, n = 1
# [4] = tested on: MAPKAPK2; details: read-out: apparent Kd; compound concentrations: 100 nM and 1000 nM (sheet 'Samples'), CATDS: 0.28488469813325601; n = 1
# [5] = tested on: MAPK10; details: read-out: apparent Kd; compound concentrations:100 nM and 1000 nM (sheet 'Samples'); n = 1
# [6] = tested on: MAPK8; details: read-out: apparent Kd; compound concentrations:100 nM and 1000 nM (sheet 'Samples'); n = 1
# [7] = tested on: MAPK9; details: read-out: apparent Kd; compound concentrations:100 nM and 1000 nM (sheet 'Samples'); n = 1
# [8] = tested on: PIP4K2C; details: read-out: apparent Kd; compound concentrations:100 nM and 1000 nM (sheet 'Samples'); n = 1
# [9] = tested on: T1, DJA1; details: read-out: apparent Kd, compound concentrations: 100 nM and 1000 nM (sheet 'Samples'), n = 1
# T1 construct: gene DNAJA1
# [10] = tested on: PIK3CD; details: read-out: apparent Kd; compound concentrations: 100 nM and 1000 nM (sheet 'Samples'), CATDS: 0.41369424364853202; n = 1
# [11] = tested on: TTN; details: read-out: apparent Kd; compound concentrations: 100 nM and 1000 nM (sheet 'Samples'), CATDS: 0.51725800618074103; n = 1
# [12] = tested on: EGFR; details: read-out: apparent Kd; compound concentrations: 100 nM and 1000 nM (sheet 'Samples'), CATDS: 1; n = 1
# [13] = tested on: DHCR24; details: read-out: apparent Kd; compound concentrations: 100 nM and 1000 nM (sheet 'Samples'), CATDS: 0.35595473001681699; n = 1
# [14] = tested on: EIF5B; details: read-out: apparent Kd; compound concentrations: 100 nM and 1000 nM (sheet 'Samples'), CATDS: 0.317916944834297; n = 1
# [15] = tested on: TOP2B; details: read-out: apparent Kd; compound concentrations: 100 nM and 1000 nM (sheet 'Samples'), CATDS: 0.32838798877743502; n = 1
# [16] = tested on: GSK3A; details: read-out: apparent Kd; compound concentrations: 100 nM and 1000 nM (sheet 'Samples'), CATDS: 0.18190367371529301; n = 1
# [17] = tested on: GSK3B; details: read-out: apparent Kd; compound concentrations: 100 nM and 1000 nM (sheet 'Samples'), CATDS: 0.17248189014097001; n = 1
# [18] = tested on: ILK; details: read-out: apparent Kd; compound concentrations: 100 nM and 1000 nM (sheet 'Samples'), CATDS: 0.13612875725697299; n = 1
# [19] = tested on: NQO2; details: read-out: apparent Kd; compound concentrations: 100 nM and 1000 nM (sheet 'Samples'), CATDS: 0.173411525016403; n = 1
# [20] = tested on: PDXK; details: read-out: apparent Kd; compound concentrations: 100 nM and 1000 nM (sheet 'Samples'), CATDS: 0.17608898897019801; n = 1
# [21] = compound concentrations:100 nM and 1000 nM (sheet 'Samples')
smiles,measurement,setting,value
Cc1ccc(NC(=O)c2ccnc(N3CCCC3)c2)cc1-c1ccc(C(=O)NCC2CC2)cc1 [GW769076X],potency estimated from few doses,"[1]; compound concentrations: 100 nM and 1000 nM (sheet 'Samples'), CATDS: 0.199850350995284",570 nM
same,potency estimated from few doses,"[2]; compound concentrations: 100 nM and 1000 nM (sheet 'Samples'), CATDS: 0.201173372459408",559 nM
same,potency estimated from few doses,"[3]; compound concentrations: 100 nM and 1000 nM (sheet 'Samples'), CATDS: 0.39757840601660499",140 nM
same,potency estimated from few doses,[4],250 nM
O=c1c(Oc2ccc(F)cc2F)cc2cnc(NC3CCOCC3)nc2n1CCCO [RO4442245-000],potency estimated from few doses,[1]; [21],1080 nM
same,potency estimated from few doses,[5],42.5 nM
same,potency estimated from few doses,[2]; [21],13.4 nM
same,potency estimated from few doses,[3]; [21],0.149 nM
same,potency estimated from few doses,[6],54.7 nM
same,potency estimated from few doses,[7],15.9 nM
same,potency estimated from few doses,[8],611 nM
Nc1nccc2scc(-c3ccc4c(c3)CCN4C(=O)Cc3cc(F)ccc3F)c12 [GSK2587663A],potency estimated from few doses,[9]; CATDS: 0.21507760056604699,1090 nM
same,potency estimated from few doses,[10],127 nM
same,potency estimated from few doses,[11],83.2 nM
Fc1cccc(COc2ccc(Nc3ncnc4sc(-c5ccc[nH]5)cc34)cc2Cl)c1 [GW707818B],potency estimated from few doses,[12],1030 nM
Cl.c1ccc(Cn2ncc3cc(Nc4ncnc5ccccc45)ccc32)cc1 [GW273749A],potency estimated from few doses,[12],25.4 nM
Cc1ccc(NC(=O)Nc2ccc(Cl)cc2)cc1-c1ccc(C(=O)Nc2ccncc2)cc1 [GSK1398472A],potency estimated from few doses,[13],1500 nM
same,potency estimated from few doses,[14],1880 nM
same,potency estimated from few doses,[15],1750 nM
Cn1cc(C2=C(c3cn(C)c4ncccc34)C(=O)NC2=O)c2ccccc21 [RO0271528-000],potency estimated from few doses,[9]; CATDS: 0.169109962216623,1330 nM
same,potency estimated from few doses,[16],1150 nM
same,potency estimated from few doses,[17],1280 nM
same,potency estimated from few doses,[18],2170 nM
same,potency estimated from few doses,[19],1260 nM
same,potency estimated from few doses,[20],1230 nM
